The full list was thinned out, with hits kept by preference.
CD40 NFkB inh = CD40 pathway inhibition in BL2 cells. BL2 NF-kB luciferase reporter, CD40L-induced, 4 h. inhibition, % at 10 µM. hit rate 0.94% among 83,000;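 active = mean inhibition of at least 50% with a set share of replicates also reaching that level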;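 also: 0% = neutral control wells and 100% = IKK inhibitor VII at 50 µM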
* hit, by the source's call; + = active, no number; [ ] = remark or other dose.

SMILES	CD40 NFkB inh
CC(=O)N1C[C@@H]2C(c3ccc(Br)cc3)[C@H](C1)N2CC(F)(F)F (stereo partly drawn)	0
O=S(=O)(Nc1ccc(-c2nc3ccccc3o2)cc1)c1ccccc1	-35
CCCC#Cc1cnc2c(c1)C(=O)N([C@H](C)CO)C[C@H](C)[C@@H](CN(C)C(=O)Cc1ccncc1)O2	-2[25 µM]
O=C(C1CCOCC1)N1CC(=O)N2[C@H](C1)[C@H](c1ccc(C#CCc3ccccc3)cc1)[C@@H]2CO	75*[25 µM]
Cc1ccc(S(=O)(=O)N2CC=C(N)N2)cc1	-2
C[C@H]1CN([C@@H](C)CO)C(=O)c2c(c3ccccc3n2C)-c2ccccc2CO[C@H]1CN(C)C(=O)Nc1ccccc1C(F)(F)F	59*[25 µM]
C[C@H](C(=O)N(C)C[C@H]1OCc2ccccc2-c2ccccc2C(=O)N([C@H](C)CO)C[C@@H]1C)c1ccccc1	-5
S=C(Nc1ccccc1Oc1ccccc1)NC1CCCC1	9
COc1ccc(-c2ccc3c(c2)[C@@H]2[C@@H](CCN2S(=O)(=O)c2ccc(F)cc2)[C@H](CO)N3C)cc1	3
Cc1nnc(NC(=O)c2ccc(N3CCCC3=O)cc2)s1	-39
O=C(c1ccc(F)cc1)N1CC(=O)N2[C@H](CO)[C@@H](c3ccc(C#CCC4CCCC4)cc3)[C@H]2C1	20[25 µM]
CC(=O)c1cccc(NC(=O)N2CCCc3ccccc32)c1	-23
O=C1CCCCn2cc(nn2)COC[C@H](c2ccccc2)N1	1
C[C@@H]1CN([C@@H](C)CO)C(=O)c2ccccc2-c2ccccc2CO[C@@H]1CN(C)S(=O)(=O)c1ccc(C#N)cc1	1
CCN1CCN(C(=O)CN(C)S(=O)(=O)c2ccc(Cl)cc2)CC1	1
O=C(OC1CCOC1=O)c1ccccc1C(=O)c1ccc(Cl)c([N+](=O)[O-])c1 (stereo not drawn)	78*
O=C(NCCc1ccccc1)[C@@H]1[C@@H](CO)[C@@H]2Cn3c(cccc3=O)[C@H]1N2CC1CC1	-1[25 µM]
Cc1nc(Nc2nc3ccccc3o2)nc2c1CCC2	+
CCOC(=O)c1cc2c(ccn2C)n1CC(=O)N(C)C	2
Cc1ccc(CNC(=O)CCS(=O)(=O)c2ccc(C)cc2)cc1	2
Cc1cc(C(=O)COc2ncnc3sccc23)c(C)n1C	-76
CN1c2ccc(-c3ccc(C#N)cc3)cc2[C@H]2[C@H](CCN2S(=O)(=O)c2cccc(F)c2)[C@H]1CO	14
COc1ccccc1NC(=O)N(C)C[C@H]1OCc2ccccc2-c2c(n(C)c3ccccc23)C(=O)N([C@H](C)CO)C[C@H]1C	3
COc1ccc2c3c([nH]c2c1)[C@H](CO)N(Cc1ccc(Cl)cc1)CC31CN(S(C)(=O)=O)C1	14[25 µM]
C[C@@H]1CN([C@@H](C)CO)C(=O)CCCn2cc(nn2)CO[C@H]1CN(C)CC1CCCCC1	12[25 µM]
SMILES	CD40 NFkB inh
CCOC(=O)c1c(-c2ccc(C)o2)csc1N	3
CCOC(=O)c1c(C)nc(C)c(C(=O)OCC)c1-c1cccc([N+](=O)[O-])c1	-3
N#C[C@H]1[C@@H](c2ccccc2C2=CCCCC2)[C@H](CO)N1S(=O)(=O)c1ccccc1	11[25 µM]
Cc1ccc(/C=C/c2nc3ccccc3s2)s1	75*
CCCN1[C@@H]2c3ccc(-c4ccc(F)cc4)c(=O)n3C[C@H]1[C@H](CO)[C@H]2C(=O)NCC1CC1	2[25 µM]
C[C@H]1CN(C)C(=O)c2cccc(N(C)C)c2O[C@H]1CN(C)C(=O)OC(C)(C)C	7
C[C@@H]1CN([C@H](C)CO)C(=O)c2c(c3ccccc3n2C)-c2ccccc2CO[C@@H]1CN(C)Cc1ccccc1	23
C[C@H]1CN([C@@H](C)CO)C(=O)c2cc(NC(=O)Cc3ccccc3)ccc2O[C@@H]1CN(C)Cc1ccc(Oc2ccccc2)cc1	6
CCOC(=O)c1cc2c(=Cc3ccc(N(C)C)cc3)c3ccccc3n2[n+]1C	24
CCN(CC(=O)Nc1c(F)cccc1F)C(=O)/C=C/c1ccc(C)o1	84*
O=c1[nH]c(CSc2ccccn2)nc2ccccc12	-21
Cc1ccc(OCc2cc(C(=O)N3CCc4sccc4C3)no2)cc1C	38*
COc1cccc(-c2cc3nc4c(c(NCC(C)(C)CN(C)C)n3n2)CCCC4)c1	63*
C[C@]12CC[C@H](O)CC1=CCC1C2CC[C@@]2(C)C1CC[C@@H]2NC(=O)[C@@H](N)Cc1ccccc1 (stereo partly drawn)	10
Cn1ncc2c(N3CCOCC3)ncnc21	7
CCCNC(=O)N1C[C@H]2[C@@H](c3ccccc31)[C@@H](CO)N2C(=O)CN1CCOCC1	3[25 µM]
Cc1ccc(S(=O)(=O)N2CCCC2CNC(=O)c2ccccc2)cc1 (stereo not drawn)	-9
CC(C)NC(=O)Nc1ccc2c(c1)CC(=O)N(C)C[C@H](C)[C@@H](CN(C)C(=O)NC(C)C)O2	-5
O=C(c1cccc(F)c1)N1CC[C@@H]2[C@H]1c1cc(-c3ccc(F)cc3)ccc1N[C@@H]2CO	-48
CN1C(=O)c2cc(NC(=O)C3CCCC3)ccc2OC[C@H]2O[C@@H](CC(=O)NCc3ccccc3F)CC[C@H]21	-7
Cc1ccc(S(=O)(=O)CS(=O)(=O)c2ccc(C)cc2)cc1	2
c1ccc2sc(N3CCOCC3)nc2c1	-29
N#C[C@@H]1[C@H](c2ccc(C#Cc3ccccc3F)cc2)[C@@H](CO)N1C(=O)C1CC1	86*[25 µM]
CN1c2ccc(C3=CCCCC3)cc2[C@@H]2[C@@H](CCN2C(=O)C2CCC2)[C@H]1CO	8
OC(CCCN1CCC(O)(c2ccc(Cl)cc2)CC1)c1ccc(F)cc1 (stereo not drawn)	18
SMILES	CD40 NFkB inh
C[C@@H]1CN([C@@H](C)CO)C(=O)c2c(c3ccccc3n2C)-c2ccccc2CO[C@H]1CN(C)C(=O)[C@H]1CCCN1C	-12[25 µM]
C/C=C/c1ccc(C2[C@H]3CNC[C@@H]2N3Cc2ccccc2C(F)(F)F)cc1 (stereo partly drawn)	-10[25 µM]
C[C@@H]1CN(C)C(=O)c2cc(N)ccc2O[C@@H]1CN(C)C(=O)OC(C)(C)C	6
c1ccc(CCc2ccccc2-c2nc(-c3ccccn3)no2)cc1	11
C[C@H]1CNC(=O)[C@H](Cc2ccc(C(F)(F)F)cc2)CCn2nncc2COC1	0[25 µM]
C[C@H](CO)N1C[C@H](C)[C@H](CN(C)CC2CC2)OCc2cnnn2CCCC1=O	-8
NC1=C(Cl)C(=O)c2ccc(S(N)(=O)=O)cc2C1=O	60*
CC[C@H]1C/C=C\C[C@@H](c2ccc(OC)cc2OC)NC(=O)[C@H](C)CC(=O)N1	-7[25 µM]
CC(=O)Nc1ccc2c(c1)C(=O)N(C)C[C@@H](C)[C@@H](CN(C)C(C)=O)O2	-5
O=C1CCC(C(=O)OCC(=O)c2ccccc2)N1 (stereo not drawn)	11
C[C@@H]1CN(C)C(=O)c2cc(N(C)C)ccc2O[C@@H]1CN(C)S(C)(=O)=O	8
[O-]C(=C(C(=S)Nc1cccc2ccccc12)[n+]1ccccc1)c1ccc2c(c1)OCCO2	55*
CO[C@@H]1CN(C)C(=O)c2cc(NC(=O)C3CCCCC3)ccc2OC[C@@H](C)N(C(=O)c2ccccc2)C[C@@H]1C	6[25 µM]
